# From PubChem BioAssay (Tox21)
# Records with an inconclusive call do not appear. Active and inactive are the calls of the source. Calls come from the whole dose curve.
# Target: Acetylcholinesterase (Homo sapiens) (UniProt P22303)
# Assay: Acetylcholinesterase (AChE) small molecule antagonists: enzyme-based qHTS assay (AID 1347397); note: nearly all actives have a fitted effect of over 55% in size
# Conditions: Potency: AChE enzyme activity inhibition; outcome: AChE enzyme activity inhibition; series mostly up to 115 µM; activity change, negative = inhibition: at the top concentration
# Method in brief: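 In this quantitative HTS, compounds from the Tox21 10K collection were preincubated 30 min at ambient temperature with recombinant human AChE dispensed at 50 mU/mL. Hydrolysis of acetylthiocholine was then followed for 10 min by DTNB colour development.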
# % is set by controls: 0 for no effect and ±100 for the full control effect; potency is the fitted concentration of half-maximal effect.
# Sequence of Acetylcholinesterase (Homo sapiens) (P22303 whole entry, looked up): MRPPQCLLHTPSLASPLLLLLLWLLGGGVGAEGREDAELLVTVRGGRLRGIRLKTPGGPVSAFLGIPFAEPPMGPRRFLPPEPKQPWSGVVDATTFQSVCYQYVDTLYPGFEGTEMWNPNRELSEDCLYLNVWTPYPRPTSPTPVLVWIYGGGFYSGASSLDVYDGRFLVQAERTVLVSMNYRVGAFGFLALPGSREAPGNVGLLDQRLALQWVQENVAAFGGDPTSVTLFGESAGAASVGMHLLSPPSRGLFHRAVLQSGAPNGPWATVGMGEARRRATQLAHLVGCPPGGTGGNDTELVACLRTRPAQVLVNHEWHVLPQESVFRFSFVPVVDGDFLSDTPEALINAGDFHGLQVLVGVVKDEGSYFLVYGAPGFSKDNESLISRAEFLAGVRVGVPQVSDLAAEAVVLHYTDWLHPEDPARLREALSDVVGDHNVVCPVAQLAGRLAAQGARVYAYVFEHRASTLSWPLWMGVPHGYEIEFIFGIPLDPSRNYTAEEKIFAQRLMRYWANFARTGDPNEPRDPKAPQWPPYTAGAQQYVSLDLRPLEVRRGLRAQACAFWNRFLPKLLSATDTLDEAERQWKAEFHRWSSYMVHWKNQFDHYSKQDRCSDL
SMILES,Potency,"activity change, negative = inhibition",outcome
Cc1ccc2c(c1[N+](=O)[O-])C(=O)c1ccccc1C2=O,1390 nM (active),–,–
CN1CCN(C2=Nc3ccccc3Oc3ccc(Cl)cc32)CC1,–,0.139% [at 53 µM] (inactive),–
CCCCOC(=O)CCCCC(=O)OCCCC,–,0.186% (inactive),–
C/C(=N\[Si](C)(C)C)O[Si](C)(C)C,–,1.23% (inactive),–
Fc1ccc(C(c2ccc(F)cc2)N2CCN(C/C=C/c3ccccc3)CC2)cc1,–,-0.135% [at 53 µM] (inactive),–
CCCCCCCCCC[N+](C)(C)[O-],–,1.09% (inactive),–
COC(=O)CC#N,–,0.533% (inactive),–
CC(=N\O)/C(C)=N/O,–,0.516% (inactive),–
COc1ccccc1N1CCN(CC(O)COc2cc(OC)c(OC)c(OC)c2)CC1 (stereo not drawn),–,0.26% [at 53 µM] (inactive),–
CNCC(O)c1ccc(O)c(O)c1 (stereo not drawn),–,–,inactive
O=C(O)[C@H](O)c1ccccc1,–,0.371% [at 53 µM] (inactive),–
OCC(CO)N[C@H]1C[C@](O)(CO)[C@@H](O)[C@H](O)[C@H]1O,–,0.671% [at 53 µM] (inactive),–
Clc1ccc2n[nH]nc2c1,–,-2.2% (inactive),–
O=S(=O)(O)c1ccc2c(N=Nc3ccc(S(=O)(=O)O)c4ccccc34)c(O)c(S(=O)(=O)O)cc2c1,–,1.09% [at 10.5 µM] (inactive),–
CSSc1ccoc1C,–,0.695% (inactive),–
CCCCCCCC/C=C\CCCCCCCC(=O)N(C)CC(=O)O,63300 nM (active),–,–
C#CC(O)C(CC)CCCC (stereo not drawn),–,-0.129% (inactive),–
O=C(c1ccco1)N1CCNCC1,–,0.978% [at 53 µM] (inactive),–
CC1COc2c(N3CCN(C)CC3)c(F)cc3c(=O)c(C(=O)O)cn1c23 (stereo not drawn),–,-0.817% [at 53 µM] (inactive),–
O=C(O)c1ccc(O)c(O)c1,–,0.682% (inactive),–

SMILES,Potency,"activity change, negative = inhibition",outcome
CC(O)C1CCCCC1 (stereo not drawn),–,-0.828% (inactive),–
C1=CCC(c2ccccc2)CC1 (stereo not drawn),–,0.14% (inactive),–
C/C=C/C(=O)C1=C(C)C=CCC1(C)C,–,0.397% (inactive),–
C[N+]1([O-])CCOCC1,–,0.818% (inactive),–
CCCOC(OCCC)OCCC,–,-0.645% (inactive),–
CCCC(=O)O[C@]1(C(=O)CCl)[C@@H](C)C[C@H]2[C@@H]3CCC4=CC(=O)C=C[C@]4(C)[C@@]3(F)C(=O)C[C@@]21C,–,-3.61% [at 53 µM] (inactive),–
Cc1cc(CC(=O)O)c(C)n1-c1ccc(Cl)cc1,–,-1.02% [at 53 µM] (inactive),–
CNC(=S)NC,–,-0.541% (inactive),–
C=CC(=O)OCC1CCCO1 (stereo not drawn),–,-1.01% (inactive),–
CN1CCCN=C1COC(=O)C(O)(c1ccccc1)C1CCCCC1 (stereo not drawn),–,-1.24% [at 53 µM] (inactive),–
Cc1ccc(O)cn1,–,0.409% (inactive),–
O=c1[nH]sc2ccccc12,–,-1.58% (inactive),–
CCCO,–,0.774% (inactive),–
CC(C)CCCC(C)(C)O,–,1.7% (inactive),–
CCCCCCOC(=O)NC(=N)c1ccc(NCc2nc3cc(C(=O)N(CCC(=O)OCC)c4ccccn4)ccc3n2C)cc1,–,-17.3% [at 53 µM] (inactive),–
C=CCCC(=O)O,–,-2.24% (inactive),–
CC(C)(C)C(=O)OCOC(=O)C1N2C(=O)CC2S(=O)(=O)C1(C)C (stereo not drawn),–,-0.0201% [at 53 µM] (inactive),–
CC1=NN(c2cccc(S(=O)(=O)O)c2)C(=O)C1,–,-0.774% (inactive),–
Cc1cc(C)cc([N+](=O)[O-])c1,–,0.682% (inactive),–

# Target: Acetylcholinesterase (Homo sapiens) (UniProt P22303)
# Assay: Acetylcholinesterase (AChE) small molecule antagonists: fluorescence cell-based qHTS assay (AID 1347398); note: nearly all actives have a fitted effect of over 50% in size
# Conditions: SH-SY5Y cells; Potency: AChE activity; outcome: AChE activity; series mostly up to 115 µM; activity change, negative = inhibition: at the top concentration
# Method in brief: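 Cells (SH-SY5Y) attached overnight, were dosed with compound or DMSO vehicle for 30 min at 37 C, and then incubated 40 min at room temperature with acetylthiocholine and Thiolite Green; green fluorescence indexed AChE activity.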
SMILES,Potency,"activity change, negative = inhibition",outcome
Cc1ccc2c(c1[N+](=O)[O-])C(=O)c1ccccc1C2=O,392 nM (active),–,–
CN1CCN(C2=Nc3ccccc3Oc3ccc(Cl)cc32)CC1,–,-10.6% [at 53.7 µM] (inactive),–
CCCCOC(=O)CCCCC(=O)OCCCC,–,5.92% (inactive),–
C/C(=N\[Si](C)(C)C)O[Si](C)(C)C,–,0.922% (inactive),–
Fc1ccc(C(c2ccc(F)cc2)N2CCN(C/C=C/c3ccccc3)CC2)cc1,–,-4.53% [at 53.7 µM] (inactive),–
CCCCCCCCCC[N+](C)(C)[O-],–,0.773% (inactive),–
COC(=O)CC#N,–,5.09% (inactive),–
CC(=N\O)/C(C)=N/O,–,1.6% (inactive),–
COc1ccccc1N1CCN(CC(O)COc2cc(OC)c(OC)c(OC)c2)CC1 (stereo not drawn),–,0.752% [at 53.7 µM] (inactive),–
CNCC(O)c1ccc(O)c(O)c1 (stereo not drawn),–,–,inactive
O=C(O)[C@H](O)c1ccccc1,–,-2.94% [at 53.7 µM] (inactive),–
OCC(CO)N[C@H]1C[C@](O)(CO)[C@@H](O)[C@H](O)[C@H]1O,–,7.1% [at 53.7 µM] (inactive),–
Clc1ccc2n[nH]nc2c1,–,-3.32% (inactive),–
O=S(=O)(O)c1ccc2c(N=Nc3ccc(S(=O)(=O)O)c4ccccc34)c(O)c(S(=O)(=O)O)cc2c1,–,5.15% [at 10.5 µM] (inactive),–
CSSc1ccoc1C,–,0.0091% (inactive),–
CCCCCCCC/C=C\CCCCCCCC(=O)N(C)CC(=O)O,–,4.4% (inactive),–
C#CC(O)C(CC)CCCC (stereo not drawn),–,-3.41% (inactive),–
O=C(c1ccco1)N1CCNCC1,–,6.96% [at 53.7 µM] (inactive),–
CC1COc2c(N3CCN(C)CC3)c(F)cc3c(=O)c(C(=O)O)cn1c23 (stereo not drawn),–,-0.0764% [at 53.7 µM] (inactive),–
O=C(O)c1ccc(O)c(O)c1,–,-3.29% (inactive),–

SMILES,Potency,"activity change, negative = inhibition",outcome
CC(O)C1CCCCC1 (stereo not drawn),–,6.55% (inactive),–
C1=CCC(c2ccccc2)CC1 (stereo not drawn),–,2.55% (inactive),–
C/C=C/C(=O)C1=C(C)C=CCC1(C)C,–,1.89% (inactive),–
C[N+]1([O-])CCOCC1,–,7.11% (inactive),–
CCCOC(OCCC)OCCC,–,4.81% (inactive),–
CCCC(=O)O[C@]1(C(=O)CCl)[C@@H](C)C[C@H]2[C@@H]3CCC4=CC(=O)C=C[C@]4(C)[C@@]3(F)C(=O)C[C@@]21C,–,1.58% [at 53.7 µM] (inactive),–
Cc1cc(CC(=O)O)c(C)n1-c1ccc(Cl)cc1,–,1.56% [at 53.7 µM] (inactive),–
CNC(=S)NC,–,4.88% (inactive),–
C=CC(=O)OCC1CCCO1 (stereo not drawn),–,0.291% (inactive),–
CN1CCCN=C1COC(=O)C(O)(c1ccccc1)C1CCCCC1 (stereo not drawn),–,-8.38% [at 53.7 µM] (inactive),–
Cc1ccc(O)cn1,–,1.29% (inactive),–
O=c1[nH]sc2ccccc12,–,21% (inactive),–
CCCO,–,6.55% (inactive),–
CC(C)CCCC(C)(C)O,–,4.99% (inactive),–
CCCCCCOC(=O)NC(=N)c1ccc(NCc2nc3cc(C(=O)N(CCC(=O)OCC)c4ccccn4)ccc3n2C)cc1,–,-11.2% [at 53.7 µM] (inactive),–
C=CCCC(=O)O,–,6.66% (inactive),–
CC(C)(C)C(=O)OCOC(=O)C1N2C(=O)CC2S(=O)(=O)C1(C)C (stereo not drawn),–,0.943% [at 53.7 µM] (inactive),–
CC1=NN(c2cccc(S(=O)(=O)O)c2)C(=O)C1,–,1.25% (inactive),–
Cc1cc(C)cc([N+](=O)[O-])c1,–,4.93% (inactive),–
